The source of these data is PubChem BioAssay AID1476 (National Center for Advancing Translational Sciences (NCATS), 2009).

Where “and” joins values, the source holds several entries; their conditions need not be identical. Equal entries are not always repeated. About 4,500 (2.2%) of roughly 200,000 compounds were called active. Inconclusive results (about 12%) are left out. The sample holds actives, similar compounds and a random draw of the others, so the mix is not that of the screen. The source holds several records for some structures; these can differ, active in one and inactive in another. Values without a mark were called inactive. Calls come from the whole dose curve; as a rule, active = well fitted inhibition curve with a large enough effect; inconclusive = small, poorly fitted or top-dose-only effect, or effect the other way; inactive = flat fitted curve, though single readings scatter.
Potency is the fitted concentration of half-maximal effect.

Sequence of Cruzipain (Trypanosoma cruzi) (P25779 123-467 limits assumed): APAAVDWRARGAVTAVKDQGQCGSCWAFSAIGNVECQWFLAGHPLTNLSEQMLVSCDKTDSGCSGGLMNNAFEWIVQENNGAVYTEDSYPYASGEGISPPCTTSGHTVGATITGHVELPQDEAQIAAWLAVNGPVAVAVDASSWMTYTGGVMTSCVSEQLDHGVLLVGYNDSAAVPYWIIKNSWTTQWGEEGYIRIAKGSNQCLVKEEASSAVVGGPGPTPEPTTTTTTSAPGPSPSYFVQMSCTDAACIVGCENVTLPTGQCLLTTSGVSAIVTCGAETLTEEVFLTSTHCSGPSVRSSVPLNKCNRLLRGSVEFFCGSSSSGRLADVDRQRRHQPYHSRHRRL

The target in the assay is Cruzipain (Trypanosoma cruzi) (UniProt P25779). The assay can be described thus: qHTS Assay for Promiscuous and Specific Inhibitors of Cruzain (without detergent).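 For max response, negative = inhibition: plate controls were enzyme without inhibitor for no effect and buffer without enzyme for full effect.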 Note: nearly all actives have a fitted effect of over 40% in size. As to conditions: purified cruzain, Z-FR-AMC fluorescence, no detergent. The gist of the method:
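Detergent-free condition (0.00005% Triton X-100) in acetate buffer pH 5.5 with DTT. 1.5 nM enzyme and compound were pre-mixed 15 min, then 2 uM Z-FR-AMC substrate added; reaction progress from fluorescence change between first and third reads (60 s).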
With `COc1cn(CC(=O)Nc2cccc(C)c2C)c(CN2CCCCC2)cc1=O`, the max response, negative = inhibition was 9%.

For `O=C(NC1CC(=O)N(c2ccc(F)cc2)C1)c1ccc(S(=O)(=O)N2CCCC2)cc1` (stereo unspecified), the max response, negative = inhibition was 8.64%.

With `Cc1ccc2c(c1)N(C(=O)CCC(=O)NCc1ccccc1F)CC(C)O2` (stereo unspecified), the max response, negative = inhibition is 2.02%.

Consider `COc1cc(NC(=O)Nc2ccc(C)cc2)cc([N+](=O)[O-])c1`, for which the max response, negative = inhibition is -24.4%.

In the case of `COc1ccc(C(=O)Nc2ccccc2C(=O)N/N=C/c2ccccc2OC)cc1`, the Potency was 25.1 µM (active).

On to `N#Cc1nc(/C=C/c2ccc(F)cc2)oc1NC1CCCCC1`, for which the max response, negative = inhibition was -7.33%.

On to `O=S(=O)(NCC(c1ccco1)N1CCOCC1)c1cc(F)ccc1F` (stereo unspecified), for which the max response, negative = inhibition was -1.04%.

On to `Cc1ccc(Cn2c(C)c3cnn(CC(=O)NCc4ccccc4)c(=O)c3c2C)cc1`, for which the max response, negative = inhibition is -6.45%.

On to `Cc1ccc(Nc2nnc(SCC(=O)c3cc4ccccc4o3)s2)cc1C`, for which the Potency is 15.8 µM (active).

Turning to `CC(C)OCCCNc1ncnc2c1[nH]c1ccc(F)cc12`, the max response, negative = inhibition is -22.4%.

On to `COc1ccc(C(CC(=O)O)NC(=O)Cc2ccccc2)cc1` (stereo unspecified), for which the max response, negative = inhibition was 10.2%.

For the compound `COc1cccc(C(=O)c2cc3ccc(O)cc3oc2=O)c1`, the max response, negative = inhibition is -3.19%.

Turning to `Cc1n[nH]c(=O)n1-c1ccc(Oc2ccccc2)cc1`, the max response, negative = inhibition is 4.55%.

As to `COc1ccc(OC)c(-c2csc(-c3c(N)c(C(=O)c4ccccc4)n4ccccc34)n2)c1`, the max response, negative = inhibition was -9.44%.

`CCCC12CN3CC(CCC)(CN(C1)C3c1c[nH]c3ccc(OC)cc13)C2=O` (stereo unspecified): the max response, negative = inhibition was 15.7%.

Regarding `COc1ccc(C2CC(c3ccccc3)=NN2C(=O)CSc2nccc(=O)[nH]2)cc1` (stereo unspecified), the max response, negative = inhibition was -19%.

`Cc1ccc2nc(/C(C#N)=C/c3ccccc3F)[nH]c2c1`: the max response, negative = inhibition was -17.7%.

Regarding `O=C(NCc1ccccn1)c1cc(-c2ccccc2Cl)on1`, the max response, negative = inhibition is -2.8%.

As to `CC(=O)c1c(C)[nH]c(C(=O)OCC(=O)Nc2cc(S(=O)(=O)N3CCCCC3)ccc2C)c1C`, the max response, negative = inhibition is 9.33%.

`CCC(=O)N1CCc2cc(S(=O)(=O)NC(C(=O)Nc3ccc(C(C)=O)cc3)C(C)C)ccc21` (stereo unspecified): the max response, negative = inhibition is -5.8%.

Turning to `O=C(Cn1c(=O)nc(-c2ccccc2)c2cc(Cl)ccc21)NCc1ccc(Cl)cc1`, the max response, negative = inhibition was -1.57%.

Consider `COc1cccc(NC(=O)CSc2cc(=O)n(C)c3ccc(Cl)cc23)c1`, for which the max response, negative = inhibition is -14.5%.

Consider `CN(c1ccccc1)c1ccc(/C=c2\s/c(=C(/C#N)C(=O)C(C)(C)C)n(Cc3ccco3)c2=O)cc1`, for which the Potency is 3.16 µM (active).

Regarding `CCN(CC)CCNC(=O)c1cc2c(=O)oc3ccc(C)cc3c2s1`, the max response, negative = inhibition is -5.21%.

For the compound `CC(=O)c1c(O)c(C)c(O)c(Cc2c(O)c3c(c(C(=O)/C=C/c4ccccc4)c2O)OC(C)(C)C=C3)c1O`, the Potency is 7.94 µM (active) and the max response, negative = inhibition was 24.8%.

With `CCOc1ccc(NC(=O)Cn2c(C)ccc(C#N)c2=O)cc1`, the max response, negative = inhibition is -12.5%.

Turning to `O=C(O)c1ccc(Nc2nc(-c3ccccc3)c3cc(Br)ccc3n2)cc1`, the max response, negative = inhibition was 27.1%.

Turning to `N#C/C(=C1\CCCN1)c1nc(-c2ccccc2)cs1`, the max response, negative = inhibition is -17.6%.

For the compound `CCOC(=O)c1cc2sccc2n1Cc1ccc(C#N)cc1`, the max response, negative = inhibition was -11.1%.

As to `COC(=O)c1ccc(C2C(C(=O)Nc3ccccc3)=C(C)Nc3nc4ccccc4n32)cc1` (stereo unspecified), the max response, negative = inhibition is -6.78%.

As to `CCOC(=O)c1c(C)oc2nc(C)nc(N(CC(C)C)CC(C)C)c12`, the max response, negative = inhibition was -3.29%.

`Cc1ccc2c(c1)N(C(=O)Nc1ccc(Br)cc1F)CCO2`: the max response, negative = inhibition was 5.17%.

As for `COC(=O)C(NC(=O)c1ccc(OC)cc1)(Nc1ncc(S(=O)(=O)c2ccc([N+](=O)[O-])cc2)s1)C(F)(F)F` (stereo unspecified), the max response, negative = inhibition was -9.17%.

With `COc1ccc(N2CCN(C3=NS(=O)(=O)C(c4cccc(Br)c4)=C3C)CC2)cc1`, the max response, negative = inhibition is -1.42%.

As to `Oc1c(Cl)cc(Cl)c(Cl)c1Cc1c(O)c(Cl)cc(Cl)c1Cl`, the Potency is 31.6 µM (active) and 25.1 µM (active); the max response, negative = inhibition is -18.2%.

Regarding `O=C(NC1CCc2ccccc21)C12CN(Cc3ccccc3)CC1C(c1cccc([N+](=O)[O-])c1)=NO2` (stereo unspecified), the Potency was 12.6 µM (active).

On to `Cc1ccc(C(=O)c2c(NC(=O)c3ccccc3)sc(C)c2C)cc1`, for which the max response, negative = inhibition was -26.9%.

Regarding `Cc1ccc(-n2c(SCC(=O)Nc3cccc(F)c3)nc3c(oc4ccccc43)c2=O)cc1C`, the Potency was 12.6 µM (active).

Take `O=C(CC(NCc1cccnc1)C(=O)O)Nc1ccc(O)cc1` (stereo unspecified): the max response, negative = inhibition is 7.85%.

For `Cc1ccc(NC(=O)CSc2nc3c([nH]c4ccccc43)c(=O)n2-c2ccccc2)c(C)c1`, the max response, negative = inhibition was 12.6%.

With `Cc1nc(-c2ccc(NC(=O)c3cccs3)cc2)cs1`, the max response, negative = inhibition was -25.5%.

With `Cc1cccc(N2C(=O)c3cccnc3C2=O)c1`, the max response, negative = inhibition is -4.26%.

As for `CCOC(=O)CNC(=O)c1cc2c(=O)n3cccc(C)c3nc2s1`, the max response, negative = inhibition was -17.8%.

As for `Cc1ccc(S(=O)(=O)c2c(COC(=O)c3cccc(Cl)c3)c(-c3ccccc3)nn2C)cc1`, the Potency is 25.1 µM (active).

Take `O=C1CCCN1CCCNc1ncnc2c1[nH]c1ccccc12`: the Potency is 20 µM (active).

Take `COc1ccccc1-c1nnc(C2CCN(C(=O)c3ccc(Cl)cc3)CC2)o1`: the max response, negative = inhibition is -7.8%.

Take `CCOC(=O)N1CCN(Cc2oc(CO)cc(=O)c2O)CC1`: the Potency is 1.58 µM (active).

With `CC1=C(c2ccc(F)cc2)S(=O)(=O)N=C1N1CCC(C(=O)NCCc2ccccc2C)CC1`, the max response, negative = inhibition is -2.21%.

Consider `COc1ccc(-c2[nH]c3c(c2-c2c(-n4cccc4)n(C)c(=O)n(C)c2=O)c(=O)n(C)c(=O)n3C)cc1`, for which the max response, negative = inhibition is -3.26%.

As for `FC(F)(F)c1cc(-c2cccs2)nc(NCc2ccco2)n1`, the max response, negative = inhibition was -1.04%.

With `Brc1ccc(-c2csc(N/N=C/c3ccc4c(c3)OCO4)n2)cc1`, the Potency is 10 µM (active).

As for `COc1ccc(N(C)C(=O)CCS(=O)(=O)c2cccc3nsnc23)cc1`, the max response, negative = inhibition is -4.91%.

`NC(=O)N1CCCC1C(=O)Nc1ccc(Cl)c(Cl)c1` (stereo unspecified): the max response, negative = inhibition was -7.92%.

As to `CN(Cc1ccccc1)C(=O)c1cn(C)c2ccc(S(=O)(=O)N(C)C3CCCCC3)cc2c1=O`, the max response, negative = inhibition was 5.7%.
